# Only some compounds are listed: those with a hit (about 10% of all), similar ones and a draw of the others.
# NPR1 antag – blocks ANP-stimulated signaling of human Npr1 receptor. HEK293 hNpr1 GloSensor cGMP, ANP-stimulated luminescence. Potency, µM (titrated, usually from 46.3 µM), for the others: at the highest dose activity change, negative = inhibition, most hits filed as inhibitors. 76,000 tested, 1.6% active. AID 1347048; calls by dose curve; further: nearly all actives have a fitted effect of over 60% in size
#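 Compound pre-incubated 30 min at room temperature on GloSensor-loaded HEK293 cells stably carrying hNpr1 and the pGS-40F cGMP biosensor. Stimulation uses hNppA at 0.1 nM final; luminescence is taken at baseline and 20 min post-agonist.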
# FLuc inh – Photinus pyralis luciferase inhibition | purified P. pyralis luciferase, luminescence, biochemical | AID 1347043 | 76,000 tested, 2.5% active | Potency, µM (doses to about 115 µM), usual class: inhibitors | P08659; further: nearly all actives have a fitted effect of over 65% in size
#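 Luminescence read by CCD imaging after purified firefly luciferase (10nM final) was added to substrate buffer holding 10uM D-luciferin and 10uM ATP, pH 7.5, pre-dosed with compound.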
# GPT2 inhibitor – inhibitors of human GPT2 alanine aminotransferase. Q8TD30. Recombinant GPT2, coupled pyruvate oxidase/HRP Amplex Red fluorescence. Potency, µM (highest dose often 57.7 µM), inactives show top-dose activity change, negative = inhibition, actives largely listed as inhibitors. 100,000 tested, 0.25% active; further: nearly all actives have a fitted effect of over 60% in size
#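 Fluorescence of coupled pyruvate oxidase/HRP/Amplex Red system (50uM Amplex, 30 min, dark) reports pyruvate formed by GPT2. Enzyme reaction: 10ng/uL GPT2, 2mM L-alanine, 250uM a-KG, 30 min room temperature, pH 7.5; 50uM AOA control.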
# NIH3T3 tox – cytotoxic compounds in NIH 3T3 cells; NIH 3T3 viability, CellTiter-Glo ATP luminescence, 48-72 h; Potency, µM (highest dose often 96.7 µM), inactives show top-dose activity change, negative = cytotoxicity, hits mostly inhibitors; 94,000 tested, 4.3% active; AID 1345082; further: nearly all actives have a fitted effect of over 55% in size
#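 First NIH 3T3 cells are plated at 400 cells/well; next compound is pinned in; then plates incubate 48 or 72 hr at 37 °C; finally CellTiter-Glo is added and luminescence read after 10 min.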
# HEK cytotox – kills HEK 293 cells | HEK 293 viability, ATP luminescence (CellTiter-Glo), 48-72 h | Potency, µM (doses to about 115 µM), inactives show at the highest dose activity change, negative = cytotoxicity, most hits filed as inhibitors | 94,000 tested, 6.6% active | AID 1345083; further: nearly all actives have a fitted effect of over 60% in size
#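 ATP-coupled CellTiter-Glo luminescence served as viability read-out, recorded 10 min after reagent addition at room temperature. HEK 293 cells, 250 cells/well, had been incubated with pintool-transferred compound for 48 or 72 hr at 37 degree Celsius.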
# Active calls of the source: *; i = inactive; ? = inconclusive; . = no result shown; [ ] = dose if it differs, or a comment. Unless noted, the call rests on the fitted dose curve; in most records, active means well fitted curve in the direction sought with a large enough effect; inconclusive means small, poorly fitted or top-dose-only effect, or another doubt; inactive means no such curve, though single readings can be large; an effect the other way counts as inactive or inconclusive. On the % scale 0 is the no-effect control and ±100 the full control effect; potency means the concentration at half of the fitted maximal effect.
SMILES,NPR1 antag,FLuc inh,GPT2 inhibitor,NIH3T3 tox,HEK cytotox
O=C(c1cc2ccccc2[nH]1)N1CCNc2cnc(Nc3ccccc3)nc2C1,?,?,-19.2%[88.5 µM],?,79.4µM*
COCC(=O)NCc1cc2n(n1)CCCN(Cc1ccc3nsnc3c1)C2,0.9%,i,i,-6.2%,4.7%
COc1ccc(C(=O)N[C@@H]2CCC[C@@H]2C(=O)N2CCC(Cc3ccccc3)CC2)cc1,-2.6%,i,?,?,?
Cc1ccsc1C(=O)N1CCC(CC(=O)NCc2ccccc2)C1 (stereo not given),0.0%,i,i,-2.7%,-7.5%
Cc1cccc(-n2nc(C)c(CCC(=O)N(C)C(C)C)c2Oc2ccccc2C)c1,?,i,i,28.2µM*,?
COc1ncc(-c2nc(-c3c(C)noc3C)cc3c2cc(C)n3CCN(C)C)cn1,-3.1%[70.6 µM],i,-7.9%[88.5 µM],?,?
Cc1ccc(-c2ccc(C=O)cc2)cc1Cl,.,.,1.7%[88.5 µM],?,?
COc1cccc(CNC(=O)C2CCN(c3nccc(Nc4ccccc4OC)n3)CC2)c1,.,.,i,39.8µM*,?
COc1ccc(Nc2ccnc(N3CCC(NC(=O)c4ccccc4F)CC3)n2)cc1,.,.,-1.6%,?,50.1µM*
O=C(O)COc1ccc(-c2nccc3c2C(=O)N(Cc2c[nH]c4ccccc24)CC(CNC(=O)c2cccc(Cl)c2)O3)cc1 (stereo not given),2.3%,i,-16.6%,31.6µM*,-10.0%
O=C(C1CCCC1)N1CC2(CCN(Cc3c[nH]c4ccccc34)CC2)Cc2ccccc21,.,.,3.1%,12.6µM*,20µM*
Cc1nc(-c2cccc(Cl)c2)n(CC(=O)Nc2cccc(C(C)C)c2)c(=O)c1CCO,-7.7%,i,i,25.1µM*,?
Cc1cc(=O)n(CC(=O)Nc2ccccc2)c(N2CCc3ccccc3C2)n1,-16.8%,i,-5.7%,?,31.6µM*
COc1ccc(CNC(=O)C2CCCN2Cc2ccc(-c3cncnc3)cc2)cc1 (stereo not given),.,.,-8.6%,-27.0%,?
Cc1ccc(-n2c(C3CCN(C(=O)c4cccc(F)c4)CC3)n[nH]c2=O)cc1,3.0%,i,i,35.5µM*,12.4%
CN(Cc1cc(C[C@@H]2C[C@H](NS(C)(=O)=O)C2(C)C)no1)c1ccccc1,-9.7%[70.6 µM],i,i,?,?
COc1ccc(-c2nc(Cn3c(-c4ccc(Cl)cc4)nc(C)c(CCO)c3=O)c(C)o2)cc1,-4.0%,i,-9.8%,-10.7%,-29.4%
Cn1cc(CN2CCC(C(O)c3cccnc3)CC2)c(-c2ccc(C3CCCCC3)cc2)n1 (stereo not given),5.6%,i,i,79.4µM*,79.4µM*
COc1ccc2nc(C[C@@H]3C[C@@H](C(C)C)[C@H](CN4C(=O)C(C)=C(C)C4=O)C=C3C)[nH]c2c1,-16.7%,i,i,?,?
O=C(c1ccc(F)cc1)N1CCC(Oc2ccccc2)C1 (stereo not given),-0.3%,i,i,i,3.7%
Cc1ccc(C)c(Cn2c(-c3cccc(Cl)c3)nc(C)c(CCO)c2=O)c1,-15.1%,i,-22.4%,?,?
COc1cccc(C(=O)NC2CCCN(Cc3ccc(-c4cc(C)cc(C)c4)cc3)C2)c1 (stereo not given),.,.,-1.2%,39.8µM*,?
C[C@@H]1CN(C(=O)Cc2cccnc2)C[C@H]1c1nc(-c2ccncc2)no1,3.4%,i,4.2%,i,15.1%
CN(Cc1cccc(C(F)(F)F)c1)C(=O)c1ccc(Cl)nc1,-7.5%[70.6 µM],i,i,?,?
Cc1ccc(NC(=O)N2CCCC(c3noc(COc4ccccc4F)n3)C2)c(C)c1 (stereo not given),?,i,i,?,?
